The structures appear in SMILES notation. Records with an inconclusive call do not appear. The source made the active and inactive calls. The calls were made as follows: active = hit-call score of the fitted dose curve at least 0.9, where 1 is the maximum; inconclusive = response in the unintended direction; inactive = score below 0.9.

A short description of the assay: Tanguay_ZF_120hpf_EYE_legacy: (Legacy) Oregon State University Tanguay Lab 120 Hour Post-fertilization zebrafish Assay for Eye Malformation (AID 2283636).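 Also: binary presence or absence of eye malformation scored by brightfield in 120 hpf larvae.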 The protocol: Tanguay_ZF_120hpf_legacy is a whole embryo, multiplexed endpoint assay using zebrafish larvae exposed for 120 hours post fertilization on a 96-well plate.Tanguay_ZF_120hpf_EYE_legacy is one of one assay component(s) measured or calculated from the Tanguay_ZF_120hpf_legacy assay. It is designed to make measurements of zebrafish development as detected with brightfield microscopy of developing zebrafish embryos.Data from the assay component Tanguay_ZF_120hpf_EYE_legacy was analyzed into 1 assay endpoints. This assay endpoint, Tanguay_ZF_120hpf_EYE_legacy, was analyzed in the positive analysis fitting direction relative to DMSO as the negative control and baseline of activity. Using a type of morphology reporter, gain-of-signal activity can be used to understand changes in developmentals as they relate to the whole embryo. To generalize the intended target to other relatable targets, this assay endpoint is annotated to the zebrafish development intended target family, where the subfamily is embryonic eye development.
Zebrafish husbandry: Tropical 5D wild-type adult zebrafish were housed in at an approximate density of 1000 per 100 gallon tank at the Sinnhuber Aquatic Research Laboratory, Oregon State University, Corvallis, OR. Each tank was kept at standard laboratory conditions of 28C on a 14-h light/10-h dark photoperiod in fish water consisting of reverse osmosis water supplemented with a commercially available salt (Instant Ocean). Spawning funnels were placed into the tanks the night prior, and embryos were collected and staged. To increase bioavailability, the chorion was enzymatically removed using pronase (63.6mg/ml, >/= 3.5U/mg, Sigma-Aldrich: P5147) at 4 hours post fertilization (hpf) using a custom automated dechorionator.Chemical exposures: Six hpf dechorionated embryos were placed 1 embryo per well in a 96-well plate prefilled with 90 ul of EM using automated embryo placement systems (AEPS). Ten microliters of each row of dilution plate 2 was added to 2 exposure plates. The final DMSO concentration used was 0.64% (vol/vol). Thirty-two embryos were also exposed to 5uM trimethyltin chloride (positive control). Plates were sealed to prevent evaporation and foil covered to reduce light exposure and kept in a 28C incubator. Embryos were statically exposed until 120 hpf. At 24 hpf, embryos were assessed for photomotor response using a custom photomotor response analysis tool (PRAT) and for developmental toxicity endpoints (MO24: mortality at 24 hpf, DP: developmental progression, SM: spontaneous movement, and NC: notochord distortion). At 120 hpf, locomotor activity was measured using Viewpoint Zebralab and assessed for 18 endpoints. Zebrafish acquisition and analysis program (ZAAP), a custom program designed to inventory, acquire, and manage zebrafish data, was used to collect developmental endpoints as either present or absent (i.e., binary responses were recorded). If mortality occurred for an embryo (at either 24 or 120 hpf), the non-mortality endpoints were not measured.
In the case of `CCON=C(CC)C1=C(O)CC(c2c(C)cc(C)cc2C)CC1=O` (stereo not given), the compound was called inactive. Still for that read-out and setting: for `CC(Oc1ccc(Cl)cc1Cl)C(=O)O` (stereo not given) the value was “inactive”; for `CCCCNC(=O)OCC#CI`, “inactive”; for `Cc1cc(Cl)ccc1OCC(=O)O`, “inactive”.

Turning to `CCNc1nc(Cl)nc(NC(C)C)n1`, the compound was classed as inactive. The same measure, in the same setting: the entry for `CNC(=O)ON=CC(C)(C)SC` is “inactive”; for `Fc1ccc(Oc2ccnc3cc(Cl)cc(Cl)c23)cc1` it is “inactive”.

For the compound `N#Cc1nn(-c2c(Cl)cc(C(F)(F)F)cc2Cl)c(N)c1S(=O)C(F)(F)F` (stereo not given), the compound was called inactive. With `COC(=O)C(C)Oc1ccc(Oc2ccc(Cl)cc2Cl)cc1` (stereo not given), the compound was called inactive.

Take `O=C(O)COc1nc(Cl)c(Cl)cc1Cl`: the compound was called inactive. The same measure, in the same setting: for `CCCN(CCC)c1c([N+](=O)[O-])cc(S(N)(=O)=O)cc1[N+](=O)[O-]` the value was “inactive”; for `C=CCC1=C(C)[C@@H](OC(=O)[C@@H]2[C@@H](C=C(C)C)C2(C)C)CC1=O`, “inactive”. Same read-out and setting: for `COP(=S)(OC)Oc1nc(Cl)c(Cl)cc1Cl` the value was “inactive”; for `CCCCOC(=O)c1ccccc1C(=O)OCCCC`, “inactive”. The AC50 is the concentration at which the activity in the assay is half-maximal. As for `CCCCNC(=O)n1c(NC(=O)OC)nc2ccccc21`, the AC50 was 72.8 µM (active).

Take `N#Cc1cc(Br)c(O)c(Br)c1`: the compound was classed as inactive. Regarding `C=CC1(C)OC(=O)N(c2cc(Cl)cc(Cl)c2)C1=O` (stereo not given), the result was inactive.

For `CON(C)C(=O)Nc1ccc(Cl)c(Cl)c1`, the compound was called inactive. On the same count and under the same terms, for `CCOP(=S)(OCC)SCn1c(=O)oc2cc(Cl)ccc21` the value was “inactive”; for `O=C(O)c1nc(Cl)ccc1Cl`, “inactive”.

As for `CC(C)Oc1cc(-n2nc(C(C)(C)C)oc2=O)c(Cl)cc1Cl`, the compound was classed as inactive.

On to `CCCC1COC(Cn2cncn2)(c2ccc(Cl)cc2Cl)O1` (stereo not given), for which the concentration at half-maximal activity (AC50) was 26.9 µM (active). As to `Oc1ccccc1-c1ccccc1`, the call was inactive.

As to `COc1cnc(OC)n2nc(NS(=O)(=O)c3c(OCC(F)F)cccc3C(F)(F)F)nc12`, the compound was called inactive. In the case of `CCNc1nc(Cl)nc(NCC)n1`, the result was inactive. Still for that read-out and setting: the entry for `CC(C)C1(C)N=C(c2nc3ccccc3cc2C(=O)O)NC1=O` (stereo not given) is “inactive”; for `CO/C=C(/C(=O)OC)c1ccccc1Oc1cc(Oc2ccccc2C#N)ncn1` it is “inactive”. On the same count and under the same terms, the entry for `CN(C)C(=S)SSC(=S)N(C)C` is “inactive”; for `CCCCC(CC)COC(=O)c1ccccc1C(=O)OCC(CC)CCCC` (stereo not given) it is “inactive”.

Turning to `COC(=O)N(OC)c1ccccc1COc1ccn(-c2ccc(Cl)cc2)n1`, the call was inactive. Take `COC(=O)C=C(C)OP(=O)(OC)OC`: the result was inactive. The same measure, in the same setting: the entry for `Cc1ccc(-c2c(Cl)nc(C#N)n2S(=O)(=O)N(C)C)cc1` is “inactive”.

For `COC(=O)c1ccccc1C(=O)OC`, the result was inactive.

As for `CNC(=S)S`, the outcome was inactive.

Regarding `OC(c1ccc(Cl)cc1)(c1cncnc1)c1ccccc1Cl` (stereo not given), the compound was classed as inactive.

Consider `COc1nc(NC(C)C)nc(NC(C)C)n1`, for which the result was inactive. Regarding `CCc1nn(C)c(C(=O)NCc2ccc(C(C)(C)C)cc2)c1Cl`, the call was inactive. Still for that read-out and setting: for `CC(C)(C)c1ccc(CSc2cnn(C(C)(C)C)c(=O)c2Cl)cc1` the value was “inactive”; for `C=CCC1=C(C)C(OC(=O)C2C(C=C(C)C)C2(C)C)CC1=O` (stereo not given), “inactive”. Take `CCOC(=O)C(Cl)Cc1cc(-n2nc(C)n(C(F)F)c2=O)c(F)cc1Cl` (stereo not given): the AC50 is 1.7 µM (active).

(Values after PubChem BioAssay (EPA / NIEHS).)
